# Reference: PubChem BioAssay
# Active and inactive are the calls of the source.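 Rule for the calls: active = z-score of at least 1.8 in each of two replicates, scored against plate mean and spread of sample wells; inactive = the rest.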
# Assay: galactose survival enhancers in mitochondrial complex I cybrids – cell-based, galactose medium, ATP luminescence, primary screen (AID 1645843);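 note: positive z means more ATP and so rescue of galactose-driven cybrid death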
# Settings: complex I mutant cybrid cells, 72 h, hits give high values
row,Structure (SMILES),z-score
1,CC(=O)N[C@@H](CC(C)C)C(=O)N1CCC(n2cc(C(C)(C)N)nn2)CC1,-0.505 (inactive)
2,CCCn1cnc(NC(=O)NC2CCN(Cc3ccccc3)CC2)n1,0.58 (inactive)
3,CNCc1cn(C2CCN(CCC(C)CCCC(C)(C)O)CC2)nn1 (centres undefined),-0.56 (inactive)
4,c1ccc(-c2nc3c(cnn3C3CCCCC3)[nH]2)c(Cn2cccn2)c1,0.525 (inactive)
5,C=C1C2(C(=O)N3CCCC(COC)C3)CCC(C2)C1(C)C (centres undefined),-0.525 (inactive)
6,Fc1cccc(-c2ccc(N3CCC(NC4CCNCC4)CC3)cc2)c1,-1.3 (inactive)
7,CCn1ncc2[nH]c(-c3cc(F)ccc3-n3cccn3)nc21,-0.185 (inactive)
8,C=C1C(C)(C)[C@H]2CC[C@]1(C(=O)N1CCC(n3cc(CC(C)C)nn3)CC1)C2,-0.52 (inactive)
9,CCC(CC)(CCC#N)CNC1COC2(CCCC2)C1 (centres undefined),-0.555 (inactive)
10,COc1cccc(-n2cc(-c3ccnc(N(C)Cc4cccnc4)n3)cn2)c1,0.62 (inactive)
11,CC(CCN1CCC(Cn2cc(CCO)nn2)CC1)CC(C)(C)C (centres undefined),-0.27 (inactive)
12,Cc1ccc(CC(=O)Nc2ccnn2C2CCCCC2)cc1F,0.325 (inactive)
13,COc1cccc(OC)c1-c1noc(CCN2C(=O)COc3ccccc32)n1,1.39 (inactive)
14,Cc1nsc(NC(=O)N2CCCN(c3ccc(F)cc3)CC2)n1,-0.27 (inactive)
15,CC1(C)CCN(C(=O)c2cc(-c3cnc(C4CC4)nc3)nc3ccc(F)cc23)C1,-0.54 (inactive)
16,Cc1cc(NC(=O)Cn2ccc(-c3ccncc3)n2)n(-c2ccccn2)n1,0.42 (inactive)
17,OCCCCCNc1nccc(-c2cnn(-c3ccccc3F)c2)n1,-0.905 (inactive)
18,Cc1ccc(-c2ccn(CC(=O)Nc3nn(C)c4ccccc34)n2)s1,2.7 (active)
19,COc1cc(-c2cccc(C)c2C)nc(N)n1,-0.335 (inactive)
20,Cn1nccc1NC(=O)Cn1ccc(-c2cnn(-c3ccccc3F)c2)n1,-0.815 (inactive)
21,Cc1cc(N2CCCN(C(=O)Nc3nncs3)CC2)ccn1,-0.265 (inactive)
22,CCn1ncc(NC(=O)Cn2ccc(C(=O)OC)n2)n1,-0.44 (inactive)
23,CC(C)Cc1cn(C2CCN(C(=O)CC3CCCCCC3)CC2)nn1,2.74 (active)
24,CCC1(CNC(=O)Nc2nc(C)ns2)CCC1,1.42 (inactive)
